According to PubChem BioAssay (NCI):
The panel holds about 83,000 compounds, 20% with a hit somewhere; the sample as a whole holds those more often.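 Single-dose data. Exposure time 48 hours. Values below 10 considered active.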 Activity calls are given as the source filed them.

The compounds below were run on KM12 colon (assay: NCI-60 one-dose screen, 48 h (100 = growth as untreated, 0 = no growth, -100 = all killed)). Conditions: 10 µM unless noted.
With `CCn1cc(-c2ccnc(NCCNS(=O)(=O)c3cccc4ccccc34)c2)c(-c2cccc(O)c2)n1` the growth was 99.1% (inactive).
For `Cc1ccc(-c2cc(O)c(-c3ccc(C)cc3C)cc2O)c(C)c1`, the growth was 55.3% (inactive).
With `CCc1ccc(-c2ccc(COc3ccc(CC4SC(=O)NC4=O)cc3)cc2)cc1` (stereo not drawn) the growth was 64% (inactive).
In the case of `CCCn1ccnc1C(O)c1ccc(OCc2ccccc2)c(OC)c1` (stereo not drawn), the growth is reported as 101% (inactive).
With `O=C(Nc1cc(F)cc2cccnc12)c1cnc(N2CCNCC2)cn1` the growth was 81.2% (inactive).
With `O=C(CCCSc1nc(-c2ccccc2)cc(-c2ccccc2)n1)NO` the growth was 14.4% (inactive).
`O=C(CCN1CCCCC1)c1ccc(Cl)cc1` was tested, and the growth was 102% (inactive).
For `O=C(NCCCNC(=O)OCc1ccc2c(Br)cc(Br)c(O)c2n1)OCc1ccc2c(Br)cc(Br)c(O)c2n1`, the growth was 7.57% (active).
With `Cc1ccc(N)c(O)c1` the growth was 99.5% (inactive).
With `COc1cc2c(=O)[nH]c3cc([N+](=O)[O-])ccc3c2cc1[N+](=O)[O-]` the growth was 53.3% (inactive).
`C/C=C/C1OC23CCCCC2C(C#N)(C(=N)O3)C1(C#N)C#N` (stereo not drawn) was tested, and the growth was 96.3% (inactive).
For `Cc1ccc(S(=O)(=O)NCCCNc2nccc(-c3c(-c4cccc(F)c4)nc4occn34)n2)cc1`, the growth was 77.6% (inactive).
For `COc1ccc2c(c1)C(C)Cc1c(ncnc1-n1cnc3ccccc31)N2C` (stereo not drawn), the growth was 17.8% (inactive).
In the case of `Clc1ccccc1/C=N\Nc1ccccn1`, the growth is reported as 87.2% (inactive).
In the case of `CC(C)C1=NOC(=O)C1=Cc1cn(-c2ccccc2)nc1-c1cccc([N+](=O)[O-])c1`, the growth is reported as 87% (inactive).
With `CC(C)C1=NOC(=O)C1=Cc1cn(-c2cccnc2)nc1-c1ccccc1` the growth was 102% (inactive).
In the case of `O=C1COCCN1c1ccc(NCc2cn(Cc3ccccc3)c3ccccc23)cc1`, the growth is reported as 104% (inactive).
With `COc1ccc(N(c2nc(-c3ccc([N+](=O)[O-])cc3)cs2)C(C)C)cc1` the growth was 75.7% (inactive).
In the case of `OC(c1ccc(Cl)cc1)(c1ccc(Cl)cc1)C(O)(c1ccc(Cl)cc1)c1ccc(Cl)cc1`, the growth is reported as 24.2% (inactive).
For `O=C(NCc1ccc(Cn2c(=O)sn(-c3ccccc3)c2=O)cc1)OCc1ccc2c(Br)cc(Br)c(O)c2n1`, the growth was -61.8% (active).
For `O=S(=O)(NCCNc1nccc(-c2c(-c3cccc(F)c3)nc3occn23)n1)c1ccc(C(F)(F)F)cc1`, the growth was 92% (inactive).
In the case of `O=C(Nc1ccc(Cl)c(C(F)(F)F)c1)Nc1ccc(-c2cccnc2)cc1N1CCC(CO)CC1`, the growth is reported as 25.7% (inactive).
With `O=C(CCNCc1ccccc1)c1ccccc1` the growth was 96.7% (inactive).
